Compounds with a hit are over-represented: about 2.2% of the library has one in this group of screens.
CHO-K1 Ca PAM: nonselective activator or artifact in parental CHO-K1 calcium assay. AID 602247. 0.02% of 360,000 active. activation, % at 3 µM. ATP EC20, Fluo-8 calcium fluorescence; 0% at ATP EC20, 100% at ATP max;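 active = activation above the run cutoff, the mean activation of all test compounds plus 3 SD, cut at about 40% in these data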;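 also: peak over basal fluorescence ratio in a 140 s read after ATP addition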
CHO-K1 Ca antag: M1 antagonist counterscreen hit in parental CHO-K1 cells; ATP-induced calcium, Fluo-8 fluorescence; inhibition, % at 3 µM; 0.6% of 360,000 active; AID 602250;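 active = inhibition above a per-plate cutoff, the plate's mean sample inhibition plus 3 SD, cut at about 24% in these data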;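 also: 0% = DMSO plus EC80 ATP and 100% = DMSO alone without ATP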
NTR1 ag: NTR1 (human) agonism; P30989; NTR1-U2OS beta-arrestin-GFP spot imaging, agonist mode; activation, % at 20 µM; 0.17% of 330,000 active; AID 493036;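 active = activation at or above 40% of the spot to cytoplasm intensity ratio, with at least 20 cells analyzed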;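 also: 0% = DMSO without peptide and 100% = 100 nM NTR1 peptide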
M1 ag parental: M1 agonist counterscreen hit in parental CHO-K1 cells; 0.48% of 360,000 active; activation, % at 3 µM; Fluo-8 calcium fluorescence; scaled to maximal ATP response, vehicle zero; in the data active = activation above about 15%;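 also: untransfected CHO-K1 host cells lacking M1 receptor as counterscreen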
TMEM16A act: activates or potentiates the mouse TMEM16A chloride channel | Q8BHY3 | 0.3% of 340,000 active | B-score at 10 µM | HEK293 TMEM16A/YFP-H148Q/I152L, iodide quench fluorescence; active compounds read low;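 active = fluorescence-ratio B-score plate-corrected deviation score at least 3 library SD below zero, with starting fluorescence score within 5 deviations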;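 also: channel opened by trigger with iodide after compound preincubation; score built on the fluorescence ratio of max minus min over baseline; more negative score means more quench and so TMEM16A activation or potentiation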
Target sequence (Q8BHY3 whole entry, looked up): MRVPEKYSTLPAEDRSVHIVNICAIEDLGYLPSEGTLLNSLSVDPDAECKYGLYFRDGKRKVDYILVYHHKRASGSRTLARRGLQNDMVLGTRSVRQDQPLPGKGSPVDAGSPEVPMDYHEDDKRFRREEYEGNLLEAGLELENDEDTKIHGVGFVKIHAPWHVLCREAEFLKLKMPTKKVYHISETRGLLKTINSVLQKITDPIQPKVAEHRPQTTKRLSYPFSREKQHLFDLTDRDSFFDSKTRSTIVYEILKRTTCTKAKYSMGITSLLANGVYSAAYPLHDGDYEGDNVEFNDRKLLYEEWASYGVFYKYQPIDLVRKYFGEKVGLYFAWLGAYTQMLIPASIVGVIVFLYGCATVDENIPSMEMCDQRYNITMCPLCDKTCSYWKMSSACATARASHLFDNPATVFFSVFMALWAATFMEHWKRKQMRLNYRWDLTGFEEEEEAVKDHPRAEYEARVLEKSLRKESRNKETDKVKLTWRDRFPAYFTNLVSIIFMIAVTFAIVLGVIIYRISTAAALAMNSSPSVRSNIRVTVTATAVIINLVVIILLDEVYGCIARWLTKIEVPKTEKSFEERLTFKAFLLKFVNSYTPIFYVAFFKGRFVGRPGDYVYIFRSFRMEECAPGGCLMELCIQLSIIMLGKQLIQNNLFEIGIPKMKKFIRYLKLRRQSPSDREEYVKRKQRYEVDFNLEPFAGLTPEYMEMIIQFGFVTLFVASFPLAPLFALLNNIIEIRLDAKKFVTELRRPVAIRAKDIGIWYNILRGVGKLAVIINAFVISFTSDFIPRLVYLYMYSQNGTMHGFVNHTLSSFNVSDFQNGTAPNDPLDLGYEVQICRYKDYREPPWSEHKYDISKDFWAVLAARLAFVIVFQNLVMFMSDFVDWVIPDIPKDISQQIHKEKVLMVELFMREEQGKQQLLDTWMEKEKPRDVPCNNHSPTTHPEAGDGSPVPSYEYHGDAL
TMEM16A inh: mouse TMEM16A channel inhibition, primary screen; 1.2% of 310,000 active; HEK293 TMEM16A/YFP iodide influx fluorescence, ionomycin; normalized B-score (activity score, 25-100; higher = stronger inhibition) at 10 µM;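 active = ratio plate-corrected score three or more library SD toward inhibition, starting fluorescence score within five deviations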;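 also: score derived from kinetic fluorescence span divided by baseline fluorescence per well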
NTR1 ag conf: NTR1 (human) agonism, confirmed. shares compounds with NTR1 ag. NTR1-U2OS beta-arrestin-GFP translocation imaging. activation, % at 20 µM. 38% of 480 active;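 active = mean activation at 20 µM of at least 40%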;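 also: 0% = DMSO without peptide and 100% = 100 nM NTR1 peptide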
* marks the source's active call; other numbers are inactive results; i = inactive; x = not tested or not shown.

SMILES | CHO-K1 Ca PAM | CHO-K1 Ca antag | NTR1 ag | M1 ag parental | TMEM16A act | TMEM16A inh | NTR1 ag conf
Cc1ccc(S(=O)(=O)Oc2ccc3c(c2)O/C(=C\c2cccnc2)C3=O)cc1 | 11 | -13 | 43* | 4 | i | i | 33
c1ccc(C(c2ccccc2)N2CCN(c3nc4ccccc4n4cnnc34)CC2)cc1 | x | x | 42* | x | x | i | 50*
COc1cc(C2C(C#N)=C(N)Oc3c2oc(CO)cc3=O)ccc1OC(C)C (stereo not given) | 14 | -9 | -1 | 1 | i | i | x
CC(C)C[C@@H](CO)N(Cc1ccccc1)S(=O)(=O)N(Cc1ccccc1)[C@@H](CO)CC(C)C | 5 | 3 | 47* | 0 | i | x | 21
Cn1ncc2c(=S)[nH]c(=S)[nH]c21 | -2 | -2 | x | 0 | x | x | x
COc1ccc(Cl)cc1Nc1nc2ccc(C)cc2n2cnnc12 | -4 | -2 | 46* | 0 | i | i | 31
O=C(c1ccccc1)c1ccc2nc(-c3ccc(NC(=O)c4ccccc4Br)cc3)[nH]c2c1 | 19 | 9 | 1 | 5 | i | i | x
CCOC(=O)c1ccc(NC(=O)c2nc[nH]c2C(=O)N[C@@H](C)C(=O)OC(C)(C)C)cc1 | -3 | -8 | 43* | 0 | i | i | 40
Cc1cc(C(F)(F)F)n(-c2nc(C(=O)NNS(=O)(=O)c3ccccc3)cs2)n1 | 14 | -5 | 0 | 0 | i | i | x
COc1cccc(CNC(=O)[C@@H]2CCCN2C(=O)[C@@H]2CCCN2C(=O)OC(C)(C)C)c1 | 19 | -23 | x | 1 | x | x | x
COc1cccc(/C=C/C(=O)c2cccc([N+](=O)[O-])c2)c1OC | 15 | 3 | 59* | 1 | i | i | 59*
CNC(=O)OC1CC2CC1[C@H]1CCCCN1C2=O (stereo not given in full) | 26 | -24 | x | 1 | x | x | x
CN(C(=O)c1cnc(N2CCN(c3ncccn3)CC2)c2ccccc12)c1ccc(Cl)cc1 | 0 | 3 | 0 | 0 | i | i | x
Cc1ccc2cc(C#N)c(N3CCCN(C(=O)C4CCCO4)CC3)nc2c1 (stereo not given) | 0 | 10 | 0 | 5 | i | i | x
O=C(N/N=C/c1cn(-c2ccccc2)nc1-c1cc2ccccc2o1)c1cccnc1 | 4 | 6 | 40* | 1 | i | i | 62*
O=C(NC(=S)Nc1cccc(Cl)c1N1CCOCC1)c1cccs1 | 0 | -13 | 43* | 0 | i | i | 15
CCOC(=O)C1=C(CS(=O)(=O)c2ccc(C)cc2)NC(=O)NC1c1cc(OC)c(OC)c(OC)c1 (stereo not given) | 5 | -17 | 48* | 0 | i | i | 0
Cc1ccc(-c2ccc(C(=O)Nc3ccccc3)o2)c2ccccc12 | 7 | -2 | 1 | 3 | i | i | x
CCCCCc1c2c(cc(O)c1C(=O)O)OC(=O)c1cc(C(=O)CCCC)c(OC)cc1O2 | 13 | 9 | 48* | 0 | i | x | 12
CN1CCn2cnc(C(=O)Nc3ccc(Cl)cc3)c2C1=O | -3 | -2 | x | 0 | x | x | x
Cc1c(C(=O)NCc2cccnc2)sc2nc(-c3ccccc3)cn12 | 6 | -4 | -2 | 1 | i | i | x
COc1ccc2[nH]c3c(N4CCC(O)(c5cccc(C(F)(F)F)c5)CC4)ncnc3c2c1 | 2 | 11 | 49* | 1 | i | 100* | 8
CSCCC(NS(=O)(=O)c1ccc(Cl)cc1)C(=O)OCC(=O)c1c(C)[nH]c2ccccc12 (stereo not given) | 12 | 1 | 41* | 4 | i | i | 25
FC(F)(F)c1cccc(N2CCN(c3ccc4nnc(-c5ccccc5)n4n3)CC2)c1 | 14 | -11 | 58* | 0 | i | i | 10
O=C(CN1CCCC1c1ccc2c(c1)OCCO2)NC(=O)Nc1ccccc1 (stereo not given) | 3 | -9 | 8 | 2 | i | x | x
SMILES | CHO-K1 Ca PAM | CHO-K1 Ca antag | NTR1 ag | M1 ag parental | TMEM16A act | TMEM16A inh | NTR1 ag conf
CC1=NNC(=O)/C1=C\c1cn(-c2ccccc2)nc1-c1cccs1 | -6 | 31* | 83* | 9 | i | i | 96*
CCc1ccc2c(c1)C1(C(=O)N2)N2CCCC2C(C(=O)c2ccc3ccccc3c2)C12C(=O)Nc1ccccc12 (stereo not given) | 17 | -2 | 55* | 0 | i | i | 87*
C[C@H](NC(=O)c1[nH]cnc1C(=O)Nc1ccc(Cl)cc1)C(=O)OC(C)(C)C | 15 | -10 | 41* | 1 | i | i | 29
COc1cc(C(CCN2CCCC2)c2c(OC)cc(OC)c3c(-c4ccccc4)cc(=O)oc23)cc(OC)c1OC (stereo not given) | 11 | -4 | 41* | 1 | i | i | 16
O=C(/C=C/c1c(F)cccc1Cl)c1ccc(O)cc1 | 16 | -10 | 63* | 1 | i | i | 5
N#Cc1c(N)[nH]c(C(=O)c2ccccc2)c1-c1ccccc1Br | -7 | -1 | x | 2 | x | x | x
Cc1cc(F)ccc1S(=O)(=O)Nc1ccccc1C(=O)Nc1ccccc1-c1nc2ccccc2[nH]1 | 7 | 12 | 53* | 4 | i | i | 72*
COc1ccc(-n2ncc3c(N4CCN(Cc5ccccc5)CC4)ncnc32)cc1 | 7 | 13 | 67* | 6 | i | i | 56*
COc1cc(C(=O)Nc2nc(-c3cccs3)cs2)cc(OC)c1OC | 16 | 9 | 32 | 8 | i | i | x
Cc1cc2c(cc1C)CSC(c1ccccc1O)SC2 | 2 | 3 | 51* | 1 | i | i | 7
Cc1cc(N2CCN(C)CC2)ccc1NC(=O)c1cccc(S(=O)(=O)N2CCc3ccccc3C2)c1 | 0 | -4 | 42* | 1 | i | i | 38
O=C(Nc1nnc([C@@H]2C[C@H](O)[C@@H](CO)O2)s1)c1cccc(Oc2ccccc2)c1 | -3 | -3 | x | 0 | x | x | x
CCOC(=O)Cc1csc(NC(=O)c2ccc(NC(C)=O)cc2)n1 | 10 | -15 | 0 | 1 | i | i | x
O=C(COCC(=O)Nc1cccc(C(F)(F)F)c1)Nc1cccc(C(F)(F)F)c1 | 14 | -6 | 47* | 1 | i | i | 12
Cc1ccc(S(=O)(=O)NNC(=O)Cc2cccn2C)cc1 | 11 | -10 | 3 | 0 | i | i | x
CCCCC[C@H](O)/C=C/[C@H]1CCC(=O)[C@@H]1CCCCCCC(=O)N1CCCCC1CO (stereo not given in full) | 5 | 53* | 24 | 16* | x | i | x
CCOc1ccc(CN(C)CC(=O)Nc2cccc3ccccc23)cc1OC | -4 | -9 | 3 | 1 | i | i | x
CCCCCCOc1ccc(/C(C)=N/NC2=NCCN2)cc1[N+](=O)[O-] | 15 | 0 | 41* | 2 | i | i | 46*

Assay outcomes deposited in PubChem by several laboratories.
